Assay results as given in PubChem BioAssay (NCI).
Compounds without any hit were thinned out: in the full panel of roughly 83,000, 20% have a hit.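 Step 1: grow cells in 96-well plates. Step 2: add test compound at a single concentration. Step 3: incubate 48 h. Step 4: record percent growth.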 Unmarked numbers belong to inactive results. Activity calls are given as the source filed them. Rule for the calls: active = growth percent below 10; inactive = the rest.

tested on: T-47D breast; test: NCI-60 one-dose screen, 48 h (100 = growth as untreated, 0 = no growth, -100 = all killed); details: 10 µM unless noted

Row | SMILES | growth
1 | COc1cccc(/C=C2\COc3ccc(-c4ccccc4)cc3C2=O)c1 | -6.21% (active)
2 | O=C1Nc2ccccc2/C1=C\c1cccc(/C=C2/C(=O)Nc3ccccc32)n1 | -51.6% (active)
3 | COc1ccc(C(=O)c2cc3c(N)c(C(=O)Nc4ccc(Br)cc4)sc3nc2C)cc1 | 70.6%
4 | O=S(=O)(O)c1cc(O)c2c(N=Nc3ccc(Nc4ccccc4)c4c(S(=O)(=O)O)cccc34)cc(S(=O)(=O)O)cc2c1 | 100%
5 | NC(=S)N/N=C(\c1ccc(Cl)cc1)C1CC1 | 30.6%
6 | CCNNC(=O)[C@@H]1[C@H](c2cc(OC)c(OC)c(OC)c2)c2cc3c(cc2[C@H](O)[C@H]1CO)OCO3 | 80.6%
7 | COc1cc2nc(-c3ccc(C(F)(F)F)cc3)cc(OCCN3CCCC3)c2cc1OC | 86.5%
8 | Clc1ccc2c(c1)c(-c1ccccc1)nc1nncn12 | 98.2%
9 | O=S(=O)(c1ccc(N/N=C\c2ccccc2)cc1)c1ccc(N/N=C/c2ccccc2)cc1 | 56%
10 | CN1C(=O)N(C)[C@H]2NC(NN)=N[C@H]21 | 91.7%
11 | COc1ccc(C(O)c2cc3c(N)c(C(=O)Nc4ccccc4)sc3nc2C)cc1 (stereo not given) | 51.7%
12 | COc1cc(C2CC(c3cccc(Nc4ccncc4)c3)=NN2c2cc(Cl)cc(Cl)c2)cc(OC)c1OC (stereo not given) | 26.7%
13 | Cc1cccc(Oc2ccc(Nc3ncnc4ccc(NC(=O)CN(C)C)cc34)cc2Cl)c1 | 39.4%
14 | O=C(CN1CCOCC1)Nc1ccc2ncnc(Nc3ccc(Oc4cccc(F)c4)c(Cl)c3)c2c1 | 23.9%
15 | Cc1cccc(Oc2ccc(Nc3ncnc4ccc(NC(=O)CNCCO)cc34)cc2Cl)c1 | 35.7%
16 | COc1cc(/C=C2\C(=O)N(Cc3ccc(Cl)cc3)c3ccccc32)cc(OC)c1OC | 32.1%
17 | Cc1ccc(O)c(C(=O)O)c1 | 106%
18 | Cc1nccc2c3ccc(OCc4cn(-c5ccc(Cl)cc5)nn4)cc3n(CCCc3ccccc3)c12 | 74.7%

Row | SMILES | growth
19 | O=[N+]([O-])c1cccc(-c2nc(-c3ccc(Cl)cc3Cl)cn2-c2ccccc2)c1 | 15.6%
20 | CC(C)CCSc1nc(NNC(N)=O)c(C#N)c(-c2ccccc2)n1 | 99.9%
21 | O=C1C(=O)c2c(nc3ncccn23)-c2ccccc21 | -48.5% (active)
22 | Cc1c2c(cc[n+]1Cc1ccc(F)cc1)c1ccc(OCc3cccc(F)c3)cc1n2Cc1cccc(F)c1 | -75.8% (active)
23 | CCOC(=O)C1=C(C)NC(C)=C(C(=O)OCC)C1c1cc(Br)c(O)c(OC)c1 | 43.8%
24 | COc1cc(C(=O)c2cnc(-c3ccc4cc[nH]c4c3)[nH]2)cc(OC)c1OC | 59%
25 | O=c1[nH]nc(-c2ccc(Br)cc2)cc1Cc1ccc(O)cc1 | 83.2%
26 | S=c1[nH]cccc1-c1nnc2n1Nc1nc3ccccc3cc1CS2 | 95.4%
27 | COc1cccc(CCC(=O)c2cc3c(N)c(C(=O)Nc4cccc(Cl)c4C)sc3nc2C)c1 | 28.2%
28 | O=C1Nc2cc(-c3ccncc3)ccc2/C1=C/c1ccc[nH]1 | -20.9% (active)
29 | COc1ccc(-c2nn(Cc3ccccc3)c3c2-c2oncc2CC3)cc1OC | 84.8%
30 | CN1CCN(CC#CCNC(=O)[C@]23CCC(C)(C)C[C@H]2C2=CC[C@@H]4[C@@]5(C)Cc6c([nH]c7ccccc67)C(C)(C)[C@@H]5CC[C@@]4(C)[C@]2(C)CC3)CC1 | 94.4%
31 | NC(=O)c1cccc(-n2ccc3cc(NC(=O)Nc4cc(C(F)(F)F)cc(C(F)(F)F)c4)ccc32)n1 | 44.7%
32 | COc1cc(C(=O)/C=C/c2c(C)n([O-])c3ccc(Cl)cc3[n+]2=O)cc(OC)c1OC | 29.8%
33 | O=C(CNCCO)Nc1ccc2ncnc(Nc3ccc(OCc4cccc(F)c4)c(Cl)c3)c2c1 | 45.2%
34 | CC[C@@]12C=CCN3CC[C@]4(c5cc(NC(=O)COc6cc(OCC(=O)Nc7cc8c(cc7OC)N(C)[C@H]7[C@@](O)(C(=O)OC)[C@H](OC(C)=O)[C@]9(CC)C=CCN%10CC[C@]87[C@@H]%109)cc7oc(-c8ccccc8)cc(=O)c67)c(OC)cc5N(C)[C@@H]4[C@](O)(C(=O)OC)[C@H]1OC(C)=O)[C@H]32 | 77.3%
35 | Cc1cc2nc(-c3ccccc3)c(-c3ccccc3)nc2cc1C | 86.5%
